BAZ2B block: inhibitors of human BAZ2B bromodomain | Potency, µM (doses to about 114 µM), without a hit: at the top dose activity change, negative = inhibition, hits mostly inhibitors | AID 504333 | Q9UIF8 | AlphaScreen BAZ2B-H3K14Ac peptide displacement | 360,000 tested, 4.4% active; further: potency means the concentration at half of the fitted maximal effect; on the % scale 0 is the no-effect control and ±100 the full control effect; nearly all actives have a fitted effect of over 60% in size
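Compounds, titrated to a top concentration of 110 uM, were incubated 30 min at room temperature with preformed BAZ2B/acetyl-K14 H3 peptide complex (50 nM each). Proximity signal was measured by AlphaScreen after 20 min with beads.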
HP1b chromo inh: HP1-beta chromodomain-methylated histone interaction inhibition | P83916 | AlphaScreen HP1-beta / biotin-H3K9me3 peptide binding | Potency, µM (top dose mostly 114 µM), inactives show top-dose activity change, negative = inhibition, actives largely listed as inhibitors | 390,000 tested, 0.56% active | AID 540317; further: potency means the concentration at half of the fitted maximal effect; nearly all actives have a fitted effect of over 70% in size
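Compound inhibition of the preformed complex between 50 nM HP1-beta and 50 nM biotinylated H3K9me3 peptide was read by AlphaScreen. Buffer was PBS pH 7.4 with 0.01% Tween-20. Incubations ran 30 min at room temperature, with 10 ug/mL donor/acceptor beads.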
JMJD2A Tudor: inhibitors of human JMJD2A Tudor domain; O75164; AlphaScreen JMJD2A-Tudor / H3K4me3 peptide binding; Potency, µM (doses to about 114 µM), inactives show top-dose activity change, negative = inhibition, most hits filed as inhibitors; 390,000 tested, 4.4% active; AID 504339; further: potency means the concentration at half of the fitted maximal effect; on the % scale 0 is the no-effect control and ±100 the full control effect; nearly all actives have a fitted effect of over 50% in size
CtBP-E1A blk: inhibitors of CtBP/E1A interaction; AlphaScreen GST-E1A/His-CtBP binding, 1536-well; stronger effect = lower value; activity change, % (no concentration beside the values); 340,000 tested, 0.49% active; in the data active means activity change below about -65%; inconclusive means mostly about -30% to -63%; further: on the % scale 0 is the no-effect control and ±100 the full control effect
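Protein mix (5X: 125 nM each GST-E1A, His-CtBP) was incubated with pinned compound 2 h at 37 deg C in dark, in 50 mM Tris pH 8.0 buffer with 300 mM NaCl. Glutathione donor and nickel acceptor beads followed; AlphaScreen signal read after 1 h.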
Six1-Eya2 inh: blocks human Six1 binding to Eya2; Q15475+O00167; AlphaScreen GST-Six1/His-Eya2 binding, biochemical; stronger effect = lower value; activity change, % (concentration not given with the values); 360,000 tested, 0.56% active; in the data active means activity change below about -65%; inconclusive means mostly about -30% to -63%; further: on the % scale 0 is the no-effect control and ±100 the full control effect
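AlphaScreen with GST-Six1 and His-Eya2 (5X mix: 250 nM and 500 nM), glutathione donor and nickel acceptor beads; buffer 50 mM Tris pH 8.0, 300 mM NaCl, 1 mM TCEP; 1 h at 37 C in the dark.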
TDP1 block: inhibitors of human tyrosyl-DNA phosphodiesterase TDP1; AID 485290; Potency, µM (series often up to 130 µM), without a hit: at the highest dose activity change, negative = inhibition, most hits filed as inhibitors; Q9NUW8; recombinant TDP1, AlphaScreen DNA substrate cleavage; 350,000 tested, 0.28% active; further: potency means the concentration at half of the fitted maximal effect; on the % scale 0 is the no-effect control and ±100 the full control effect; nearly all actives have a fitted effect of over 40% in size
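Steps: enzyme plus compound, 15 min RT; add biotin/phosphotyrosine-FITC oligonucleotide (15 nM final), react 5 min; add donor/acceptor beads (10 ug/ml final), 10 min; read AlphaScreen. Tdp1 at 1 nM final.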
Numbers without * were called inactive; ? = inconclusive; . = no result given; [ ] = remark or other dose. Shown are actives, neighbours in structure and some others; about 5.3% of the full set was active somewhere. Unless noted, the call rests on the fitted dose curve; in most records, active means well fitted inhibition curve with a large enough effect; inconclusive means small, poorly fitted or top-dose-only effect; inactive means no such curve, though single readings can be large or run the other way.

SMILES	BAZ2B block	HP1b chromo inh	JMJD2A Tudor	CtBP-E1A blk	Six1-Eya2 inh	TDP1 block
COc1ccccc1CN(Cc1cc2cc3c(cc2[nH]c1=O)OCCO3)Cc1nnnn1Cc1ccco1	?	-25%	35µM*	41	0	6%
COC(=O)CCN(C)CCC(=O)OC	13%	55%	50µM*	-8	-1	2%
COC(=O)NC(c1ccccc1)c1c[nH]c2ccc(OC)cc12 (stereo unspecified)	.	.	.	.	.	7%
C/C(=N\NC(=O)CNC(=O)c1cccnc1)c1cccc(O)c1	1%	56%	-7%	.	-9	.
CC1CC(C)(C)N(C(=O)CN2CCN(C)CC2)c2ccccc21 (stereo unspecified)	25µM*	?	20µM*	-8	2	.
CN(CCCOc1ccccc1F)Cc1ccccc1	56µM*	?	20µM*	14	-2	.
O=C(N/N=C/c1ccccn1)c1cc(-c2ccncc2)nc2ccccc12	79µM*	40%	-1%	-73*	-72*	11%
COc1ccc(O)c(-c2nc3ccccc3c(=O)n2Cc2ccccc2)c1	.	.	79µM*	.	.	2%
COc1cc(O)c(C(CC(=O)N2CCCC(C)C2)c2ccc(N(C)C)cc2)c(OC)c1 (stereo unspecified)	50µM*	?	40µM*	?	?	7%
CC[C@H](C)[C@H](NC(=O)[C@H](Cc1ccc(O)cc1)NC(=O)CNC(=O)[C@@H]1CCCN1C(=O)[C@H](CC(=O)O)NC(=O)[C@@H](N)CS)C(=O)NCC(=O)N[C@@H](CO)C(=O)N[C@@H](CCCN=C(N)N)C(N)=O	.	.	.	.	.	0%
O=C(CN1CCN(c2ccccn2)CC1)N1c2ccccc2Sc2ccc(C(F)(F)F)cc21	22µM*	16µM*	2µM*	-18	-15	0%
Cc1ccc2nc(Nc3cccc(C(F)(F)F)c3)c3nnnn3c2c1	-1%	30%	14%	.	.	0%
O=C1NC(=O)/C(=C\c2ccsc2)N1	45%	-3%	32µM*	-3	2	3%
CC(C)Oc1ccc(C2c3c(oc4ccccc4c3=O)C(=O)N2CCCN2CCOCC2)cc1 (stereo unspecified)	?	8%	-23%	-1	0	7%
COC(=O)c1ccccc1NC(=O)c1cc2nc(-c3ccc(OC)cc3)cc(C(F)(F)F)n2n1	5%	32%	-1%	.	.	1%
CC(=O)Nc1ccc(NC(=O)CCc2nc3sc4c(c3c(=O)[nH]2)CCCC4)cc1	-6%	22%	-32%	3	-12	.
CC(=O)C1=C(OC(=O)C(C)C)c2ccccc2S(=O)(=O)N1Cc1ccccc1	?	26%	-24%	.	.	5%
Cn1c(=O)n(C)c2cc(S(=O)(=O)NCc3ccccc3)ccc21	-29%	5%	-22%	6	0	-1%
CCN(CC)c1cc(Cl)c2nonc2c1N	?	?	?	-19	-21	3%
Cc1cccc(N2CCN(Cc3nnc(-c4ccccc4C)o3)CC2C)c1 (stereo unspecified)	?	-8%	79µM*	.	.	2%
COc1ccc(Cc2n[nH]c(=S)n2-c2cc(C)ccc2C)cc1OC	.	.	.	7	12	.
COc1cccc(-c2cc(C(=O)Nc3c(C)nn(Cc4ccccc4Cl)c3C)no2)c1	-15%	29%	-16%	.	.	3%
CC(=O)N1c2ccccc2Sc2ccccc21	6%	16%	-5%	.	-2	.
Cc1c(CCOC(=O)c2cc([N+](=O)[O-])cc([N+](=O)[O-])c2)sc[n+]1CC(=O)c1ccc(Br)cc1	50µM*	-34%	?	-16	-7	9%
COc1ccc(C(=O)NNC(=O)CCC(=O)NNC(=O)c2ccc(OC)cc2)cc1	50µM*	37%	-18%	1	-4	.
c1ccc(CN2CCN(c3ncccn3)CC2)cc1	?	-31%	4.5µM*	0	-10	.
CCCCCC(O)(CCN1CCCCC1)c1ccc(OCC)cc1 (stereo unspecified)	-16%	9%	40µM*	19	7	5%
